Measurements as given in PubChem BioAssay (EPA / NIEHS).
Results filed as inconclusive are left out. Activity calls are given as the source filed them. How the source made its calls: active means hit-call score of the fitted dose curve at least 0.9, where 1 is the maximum; inconclusive means response in the unintended direction; inactive means score below 0.9.

What follows are molecules tested against human Adrenergic, Beta 3 Receptor (Adrb3), ADRB3 (gene 155) (UniProt P13945) (assay: NVS_GPCR_hAdrb3: NovaScreen (NVS) G Protein-Coupled Receptor Assay for human Adrenergic, Beta 3 Receptor (Adrb3) (AID 2283262)).
Procedure, shortened: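 A cell-free filter binding assay read by scintillation counting, with displacement of a specific radioligand measured after 1 hour. The receptor source was SK-N-MC extracts (cells pretreated with isoproterenol and 8-bromo-cAMP). Compounds were first tested at 25 uM in duplicate and then in concentration series.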

Sequence of human Adrenergic, Beta 3 Receptor (Adrb3), ADRB3 (gene 155) (P13945 whole entry, looked up): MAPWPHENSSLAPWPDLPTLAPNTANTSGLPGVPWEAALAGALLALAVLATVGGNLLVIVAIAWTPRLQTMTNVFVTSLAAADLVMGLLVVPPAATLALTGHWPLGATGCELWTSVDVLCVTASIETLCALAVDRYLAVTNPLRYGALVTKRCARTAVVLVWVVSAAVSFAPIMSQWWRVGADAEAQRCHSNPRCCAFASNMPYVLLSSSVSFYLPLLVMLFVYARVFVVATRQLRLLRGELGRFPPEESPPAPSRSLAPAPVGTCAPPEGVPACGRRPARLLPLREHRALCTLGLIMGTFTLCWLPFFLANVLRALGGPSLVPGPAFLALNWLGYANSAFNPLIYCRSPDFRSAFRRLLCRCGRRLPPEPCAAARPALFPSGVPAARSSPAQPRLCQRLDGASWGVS

| SMILES | AC50 | outcome |
| --- | --- | --- |
| CN(C)c1ccc(C(=C2C=CC(=[N+](C)C)C=C2)c2ccc(N(C)C)cc2)cc1 | 16.3 µM (active) |  |
| CCCCCCCCCCCC[N+](C)(C)C | 25 µM (active) |  |
| COc1cccc([C@H](O)C2CCN(CCc3ccc(F)cc3)CC2)c1OC |  | inactive |
| CCOC(=O)O[C@H](C)OC(=O)c1ccc2c(c1)cc(C(=O)NC1CCN(C(C)C)CC1)n2Cc1cc(-c2ccc(Cl)s2)on1 | 20 µM (active) |  |
| CN(C)C(=O)C1(N2CCCCC2)CCN(CC[C@@]2(c3ccc(Cl)c(Cl)c3)CN(C(=O)c3ccccc3)CCO2)CC1 | 23.6 µM (active) |  |
| NCc1cccc(C2CCN(C(=O)c3ccc(C#Cc4ccccc4F)o3)CC2)c1 |  | inactive |
| CCN(CC)C(=O)c1cc(S(=O)(=O)Cc2ccccc2)c(N2CCC(c3ccccc3)CC2)cc1N(CC)CCN(C)C |  | inactive |
| Cc1oc2c(NC(=O)c3c(Cl)cccc3Cl)cccc2c1C(C)(C)O |  | inactive |
